Laboratory results as given in PubChem BioAssay AID1347426 (Functional Genomics Laboratory (NCATS/FGL), 2020).
Out of some 31,000 sequences screened, about 1,400 (4.5%) were called active.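 The calls were made as follows: active = median seed-adjusted z-score above 1 or below -1; inactive = the rest.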 The full list was thinned out, with actives kept by preference.

Test: Novel Modifiers of Survival Motor Neuron (SMN) Protein: Gene Identification via Genome-wide siRNA Screen
Conditions: HEK293T SMN2-luciferase reporter, siRNA knockdown, 72 h; actives lie on both sides
Text: Spinal muscular atrophy (SMA) is the most common neuromuscular autosomal recessive disorder and one of the leading genetic causes of infant death. SMA results from mutations inducing loss of function or deletion in the survival of motor neuron-1 gene (SMN1), leading to deficiency of the survival motor neuron (SMN) protein. Although a second nearly identical gene, SMN2, is retained in humans, its expression primarily produces an aberrantly spliced isoform that is largely unstable and quickly degraded. We performed a genome-wide RNAi screen using a cell-based reporter assay to identify genes and pathways that modulate SMN protein stability. The screen identified over 200 genes that led to the greatest increase or decrease in luciferase expression.
Using HEK293T cells stably expressing a luciferase reporter that combines the promoter and splicing based cassettes in tandem with the major portion of the native SMN2 cDNA with luciferase, we performed a genome-wide RNAi screen to identify modulators of SMN protein levels. Luciferase is expressed when full-length SMN protein is generated with luminescence signal proportional to SMN protein levels. Our luciferase-based reporter assay was used to screen Ambion Silencer Select Human Druggable Genome siRNA library (10418 genes, 3 unique siRNAs per gene) using lipid-based reverse transfection.
Briefly, 1 pmol of each siRNA was spotted to a well of a 384-well plate (Corning, Corning, NY) and 20 microL of serum-free DMEM containing […] of Lipofectamine RNAiMax (Life Technologies, Carlsbad, CA) was then added to each well. Transfected cells were maintained at 37 degrees C in 5% CO2 for 72 hours, 20 microL of ONE-Glo Reagent (Promega) was added to wells for luciferase quantification. Raw luminescence reads were normalized to Ambion(R) Silencer(R) Negative Control #2 siRNA, then log10 transformed. A robust statistical measure of median absolute deviation (MAD) to standardize siRNA activities from each screen. Common Seed Analysis was used to help prioritize clean hits as opposed to those appearing to arise from seed based off-target effects. Candidate modulators were defined as the genes having a MAD score greater than 1.0 or less than -1.0.

Sequence	median seed-adjusted z-score
CCACCUUCAAUAUCGAGUUTT against DRD3	0.0447 (inactive)
CGAUCGCAAGUACCACGAATT against ATP8B1	0.357 (inactive)
UUCCCAUAUUUAUUCGGACTT against AMH	-0.255 (inactive)
CCAGAAACGUACACCUGAUTT against COX7B	-1.16 (active)
CCAACCUAAUUAUGGAGGATT against PCDHGB4	0.176 (inactive)
CGUCAUCACCCUCAACUAUTT against NLGN3	-0.0279 (inactive)
GGAAAAGUUCUGAAGACUATT against CPOX	-0.135 (inactive)
GAGUCACAUUUGAGGUUCATT against CSF2RA	-0.227 (inactive)
CCAUUGAUGCAACAGGUAATT against USO1	0.21 (inactive)
GCAGUUGUCCAGUUACGAATT against RAD50	0.266 (inactive)
GGGAAUUUCUGACCUAGUATT against ABCD3	-0.24 (inactive)
GCUGCUUGUGGAUUCGCUATT against TLN2	-0.0106 (inactive)
GGACACGGGUGUCAUCCUATT against UBASH3A	-1.1 (active)
GAAUCUCACAAUUAUGUAUTT against NCK2	-0.397 (inactive)
CCAGGUCCAUGGAAAGAAATT against NEIL2	-0.256 (inactive)
CGAAUAUGAUGAAGAUGUUTT against PHF17	1.01 (active)
GAUUCUAGGAUAAGCACUATT against KLK8	0.736 (inactive)
CACUGAGAAUGCAUCCAAATT against CYP4B1	-0.663 (inactive)
CAUUCGCUCUCAUACUGGATT against CTCF	-0.0821 (inactive)
GGAGCACAGAGGCUCAGAATT against TNFRSF13B	0.152 (inactive)
AGACAAGUAUGUGAGGAAUTT against BTN2A2	-0.0599 (inactive)
GAUGAUAUCCUACUAGGCATT against CD302	0.0818 (inactive)
CCAAGUCCCAUACAACAAATT against C1S	-0.561 (inactive)

Sequence	median seed-adjusted z-score
CGGGUACUGCUACACCUUUTT against SLC22A8	0.175 (inactive)
CGUCAUCUUUGCGAAGAUUTT against EHD2	0.0989 (inactive)
CCCUAUGAGUGUCAACAAUTT against ZNF799	-1.02 (active)
GCACCUAUGCAGCUCUUCATT against FBLIM1	0.0604 (inactive)
GUAACUGCAUUCAACUUGATT against OSMR	0.548 (inactive)
GCAAUUCCAUGAUAAGGAATT against MMP20	0.0623 (inactive)
GGCUAAUCGUGAACCGGAATT against DOCK8	0.243 (inactive)
GAUUGUCAAUGGGUGUAUUTT against AOF1	-0.211 (inactive)
GGCUUAAAGACAUUGAACATT against KLHL1	0.067 (inactive)
GCAUAACUGUAGACUACAATT against ADAM32	1.75 (active)
CCUCAGUGUGGGUAUAAGATT against HIF1A	0.228 (inactive)
GGAUUUGCCCUGACAAAAATT against ZRANB2	0.441 (inactive)
UCAUCUUAAAGGACCGAUATT against SEC11B	1.04 (active)
GCAAAUCGCUAGCAUCAUUTT against MLL2	-2.11 (active)
GGAUCGCACUCAUGUGGAATT against A4GALT	-0.286 (inactive)
GCAUUCAUCACUUCGAAAATT against BNC2	-0.0556 (inactive)
GCAAGAAACUCCACCCUUUTT against RGS3	0.065 (inactive)
CCACUGACAAGGUCCACGATT against MRGPRD	-0.484 (inactive)
ACAUAGCCGUGUCCAGGUATT against GLYCTK	0.0328 (inactive)
GCCUUCCACGCUUUCCUGATT against RGS16	0 (inactive)
CCACAAGGGUUAUCUGUCATT against MAPK4	0.235 (inactive)
GAAUAAGAGCACAAGUAAATT against SERPINB13	0.0593 (inactive)
CAGUCCUACAGGUUCAUCATT against PIP5K1C	-0.13 (inactive)

Sequence	median seed-adjusted z-score
GGACGGAAGAUUUUCGUAUTT against SR140	1.16 (active)
AGUCCAAGGUGAUUACGCUTT against CPSF1	3.29 (active)
GGGCAAUGAUAGAAAGAAUTT against STK35	0.519 (inactive)
GCCUCAAUCUCUACUCGAATT against PCDHGA2	-0.8 (inactive)
UGCUAGUCCUGGGAACAGATT against PPM1J	-0.901 (inactive)
AACUUGUCGCUGCCCAAUATT against ABCA2	-1.18 (active)
GGUUUGGAAUGUUCGAGUUTT against SLC25A1	0.252 (inactive)
GACGAUGAAUGAAAAGGCATT against NRBP1	-1.13 (active)
GCAGCAAACUGACGGAGAATT against PCTK3	0 (inactive)
GCAUUUAGGUACCAGCUCATT against SLC39A2	0.0602 (inactive)
CACCUAUAGUGACGAUAUATT against MEP1B	1.46 (active)
GCACCUUCCUGCUAAGAUUTT against STAT3	0 (inactive)
GACUCUUCUGACUAACAUATT against DACH1	0.562 (inactive)
CAUUGUCGUUGGUGCAGUATT against ADCY10	-0.573 (inactive)
GGAGGGAUAUGUUCCACGUTT against TP53BP2	0.157 (inactive)
GGAAUGGACUCAGUGAUCATT against PFTK1	0.088 (inactive)
CAAAGACUCUGGAAUGAAUTT against PRICKLE2	-1.12 (active)
CCAGGUGAAAUGUCAACUATT against HERC5	-0.422 (inactive)
CCGCUGAACCUGUUGAAGATT against SGMS2	-0.492 (inactive)
GGAGAUAGAACCUUCCAGATT against HLA-B	-0.355 (inactive)
CCACUUUACCCACUACCCATT against ISX	1.99 (active)
GGAUACUCUGAUGAAGAUATT against GNAQ	-1.23 (active)
CGGACCCGCUGAGACAUUATT against HOXB6	-0.168 (inactive)
